# A selection: hits, their analogues and other compounds. The true share with any hit is near 1.2%.
# rTrxR1 inhibitor = blocks rat thioredoxin reductase 1; recombinant rTrxR1, NADPH fluorescence consumption, selenite substrate; O89049; 390,000 tested, 1% active; Potency, µM (top dose mostly 114 µM), for inactives: at the top dose activity change, negative = inhibition, actives largely listed as inhibitors; AID 588453; also: nearly all actives have a fitted effect of over 65% in size
# Target sequence (O89049 whole entry, looked up): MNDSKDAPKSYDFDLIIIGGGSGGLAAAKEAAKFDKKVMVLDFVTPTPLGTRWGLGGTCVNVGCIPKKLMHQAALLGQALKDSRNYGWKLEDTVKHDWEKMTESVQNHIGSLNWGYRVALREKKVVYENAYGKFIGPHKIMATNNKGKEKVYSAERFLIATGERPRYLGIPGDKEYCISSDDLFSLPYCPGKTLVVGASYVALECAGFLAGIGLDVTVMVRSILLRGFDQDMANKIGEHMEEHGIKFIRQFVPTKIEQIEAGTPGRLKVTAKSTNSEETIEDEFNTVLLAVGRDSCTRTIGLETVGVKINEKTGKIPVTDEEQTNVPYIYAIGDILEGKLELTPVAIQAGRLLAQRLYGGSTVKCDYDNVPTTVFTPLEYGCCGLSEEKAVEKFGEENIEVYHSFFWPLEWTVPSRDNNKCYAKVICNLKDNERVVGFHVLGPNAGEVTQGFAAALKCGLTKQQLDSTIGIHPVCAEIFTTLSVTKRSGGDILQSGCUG
#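 Rat TrxR1 (90 nM in the dispensed reagent) was pre-reduced with 400 uM NADPH for 5 min at room temperature, then incubated with compound for 15 min. After 400 uM selenite was added, NADPH fluorescence (Ex 340/Em 450 nm) was followed for 8 min.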
# NPSR antagonist = neuropeptide S receptor (human) antagonism, cAMP | Q6W5P4 | CHO-NPSR cells, cAMP TR-FRET, antagonist mode | Potency, µM (titrated, usually from 38.3 µM), without a hit: at the highest dose activity change, negative = inhibition, most hits filed as inhibitors | 220,000 tested, 1% active; also: nearly all actives have a fitted effect of over 50% in size
# TrxR1 substrate = rat thioredoxin reductase 1 substrate activity; O89049; Potency, µM (highest dose often 114 µM), for the others: at the highest dose activity change, negative = substrate turnover; 390,000 tested, 0.01% active; purified TrxR1 substrate turnover, NADPH consumption readout; also: nearly all actives have a fitted effect of over 50% in size
#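 Rat TrxR1, dispensed at 90 nM, was prereduced with 400 uM NADPH (final) for 5 min at ~22 deg C, then incubated with compound 15 min before 400 uM selenite. A first-read NADPH fluorescence drop versus no-compound background flagged substrates.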
# GALK inh = inhibitors of human galactokinase; 270,000 tested, 0.007% active; AID 1868; Purified GALK, Kinase-Glo residual ATP luminescence; Potency, µM (highest dose often 57.5 µM), without a hit: at the top dose activity change, negative = inhibition, actives largely listed as inhibitors
#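 Luminescence from leftover ATP (Ultra-Glo luciferase/luciferin) served as read-out after a 1 h room-temperature reaction of 5 nM GALK with 35 uM ATP and 100 uM galactose.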
# Numbers without * were called inactive; u = inconclusive; x = no result shown; [ ] = dose if it differs, or a comment. Calls follow the shape of the dose curve; as a rule, active = well fitted curve in the direction sought with a large enough effect; inconclusive = small, poorly fitted or top-dose-only effect, or another doubt; inactive = no such curve, though single readings can be large; an effect the other way counts as inactive or inconclusive. % is scaled to controls: 0 for no effect and ±100 for the full control effect; potency is read from the fitted curve at half-maximal effect.
SMILES,rTrxR1 inhibitor,NPSR antagonist,TrxR1 substrate,GALK inh
Cc1cccc(N(C(=O)C(F)(F)F)C(C(=O)NC2CCCCC2)c2cccs2)c1 (stereo unspecified),14%[57.1 µM],-22%[46.1 µM],0%[57.1 µM],-2%
CCOc1ccc(S(=O)(=O)Nc2cccc(-c3ccc(N4CCCC4)nn3)c2)cc1,-3%[57.1 µM],x,-10%[57.1 µM],x
CCOc1ccc(-n2nc3ccc(NC(=O)c4ccc5c(c4)OCCO5)cc3n2)cc1,30%,10µM*,65%,-3%
CCN(Cc1cccc(S(=O)(=O)O)c1)c1ccc(C(=C2C=CC(=[N+](CC)Cc3cccc(S(=O)(=O)O)c3)C=C2)c2ccc(O)cc2S(=O)(=O)O)cc1,37%[0.0914 µM],x,-18%,x
N#CC1=C(N)Oc2c(ccc3cccnc23)C1c1cccnc1 (stereo unspecified),50µM*,-4%,21%,0%
COc1cccc(Cn2c(=O)n(-c3ccc(Br)cc3F)c(=O)c3sc4ccccc4c32)c1,18%,x,14%,x
c1ccc(Cn2c(SCc3nc4ccccc4s3)nnc2-c2ccco2)cc1,10µM*,-13%[46.1 µM],8%[57.1 µM],-1%
Cc1nn(-c2ccccc2)c2c1N(CCCC(=O)NCc1ccc(N(C)C)cc1)C(=O)CS2,10%[57.1 µM],x,0%[57.1 µM],x
CC(C)CN(c1ccccc1)S(=O)(=O)c1nnc(NC(=O)C2CCCCC2)s1,-6%,x,-2%,x
CNc1cccccc1=S,7.9µM*,u,-2%,0%
CCOC(=O)c1ccc(/C=C2/C=C(c3ccccc3)N(c3ccc(Cl)c(C(=O)O)c3)C2=O)cc1,-25%[57.1 µM],13µM*,-9%[57.1 µM],x
COC(=O)C1=C(C(=O)OC)SC(=C2C(=S)C(C)(C)N(C(=O)C3CC3)c3ccccc32)S1,10%,13µM*,7%,0%
CCCCCCCCCC[n+]1cccc2cc(Cl)ccc21,14%,x,5%[0.0914 µM],x
CCN1C(=O)[C@H]2[C@@H](c3ccc(-c4ccc(OC)cc4)c(OC)c3)N[C@@](C)(C(=O)OC)[C@H]2C1=O,-3%,x,27%,x
COc1ccc(F)c(Cn2cnc3c(cnn3C(C)(C)C)c2=O)c1Cl,12%,x,5%,x
O=C(NNS(=O)(=O)c1ccccc1)c1cccnc1,17%,-20%,3%,-3%
Cc1ccc2[nH]c(=O)c(CN(CCCO)Cc3nnnn3Cc3ccccc3)cc2c1,20µM*,x,5%,x
Nc1nnc(SC2CC(=O)N(c3ccccc3)C2=O)s1 (stereo unspecified),28µM*,-4%[46.1 µM],-6%,5%
COc1cccc(-n2nnnc2S(C)(=O)=O)c1,3.2µM*,10µM*,5%,1%
Cc1cc(C)n2nc3nc(N4CCCCC4)nc(-c4ccco4)c3c2n1,10µM*,-12%[46.1 µM],3%[57.1 µM],0%
Nc1nc(SCc2ccccc2[N+](=O)[O-])c2ncn(Cc3ccccc3)c2n1,19%,x,-1%,x
Cc1ccc(CN(C)C(=O)c2cccc(S(=O)(=O)N3CCc4ccccc4C3)c2)o1,40µM*,x,2%,x
COC(=O)c1sc(N2C(=O)c3oc4ccccc4c(=O)c3C2c2ccc(O)cc2)nc1C (stereo unspecified),-19%,x,-8%,x
CCc1cc2c(=O)c(-c3ccc4c(c3)OCCO4)coc2c(CN2CCCCC2C)c1O (stereo unspecified),-14%,10µM*,56%,0%
CCc1nnc(NC(=O)c2nc(S(=O)(=O)Cc3ccc(C)cc3)ncc2Cl)s1,45µM*,x,1%,-1%
SMILES,rTrxR1 inhibitor,NPSR antagonist,TrxR1 substrate,GALK inh
Cc1ccc(C(=O)N/C(=C\c2ccc(-c3ccccc3[N+](=O)[O-])o2)C(=O)NCCN(C)C)cc1,14µM*,x,1%,7%
Cc1cc(Nc2cccc(F)c2)n2nc(-c3ccco3)nc2n1,-1%[57.1 µM],x,4%[57.1 µM],x
CC(=O)Nc1ccn(C2OC(C(COC(C)=O)NC(=O)C(Cc3ccccc3)NC(=O)OC(C)(C)C)C(OC(C)=O)C2OC(C)=O)c(=O)n1 (stereo unspecified),11%,x,5%,x
Cn1ncc2cc(NC(=S)NC(=O)c3ccccc3)ccc21,25µM*,-15%[46.1 µM],-10%,-1%
CC1(C)CC2(CC(c3ccccc3F)c3ccc(O)c(O)c3O2)NC(=S)N1 (stereo unspecified),2.8µM*,-5%,10%[57.1 µM],6%
CCOC(=O)c1sc(=S)n(-c2ccc(OC)cc2)c1C,3%[57.1 µM],-9%,0%[57.1 µM],1%
Cc1ccc(Nc2nc(C)cc(C)n2)c(C(=O)O)c1,21%[57.1 µM],x,8%[57.1 µM],x
CNc1ccccc1,6%,x,1%,x
COc1cc(/C=C/C(=O)N2C(=O)c3cccc(N)c3C2=O)cc(OC)c1OC,-5%,-24%[46.1 µM],6%,-2%
Cc1ccc(OCC(=O)Nc2cc(-c3cccc(C)c3)nn2-c2ccccc2)cc1,29%[57.1 µM],x,1%[57.1 µM],x
Cc1cc(C)c2nc(-c3ccccn3)cc(C(=O)Nc3ccc(S(=O)(=O)Nc4cc(C)on4)cc3)c2c1,u,10µM*,10%,3%
COCCn1c(C)c(C)c(S(=O)(=O)c2ccccc2)c1N,20µM*,x,4%,6%
Cc1cc(/C=N/n2cnnc2)c(C)n1-c1ccc(OCc2ccc(Cl)cc2)cc1,1%,10µM*,5%,0%
O=C(COc1ccccc1)N(Cc1cccnc1)c1nc2ccc(F)cc2s1,0%[57.1 µM],x,-4%[57.1 µM],x
Cc1cc(C(=O)N/N=C/c2ccc([N+](=O)[O-])o2)c(C)o1,u,11%[7.67 µM],-3%,-1%
COc1ccccc1C1C(C(=O)c2cc3ccccc3o2)=C(O)C(=O)N1CCN1CCOCC1 (stereo unspecified),22µM*,8%[46.1 µM],-10%,4%
CCCNC(=O)COC(=O)c1ccccc1C(=O)c1ccc(Cl)c([N+](=O)[O-])c1,50µM*,u,4%,3%
Cc1cc(C(c2nnnn2Cc2ccccc2)N2CCOCC2)c(C)n1-c1ccc2c(c1)OCO2 (stereo unspecified),7.9µM*,-37%[46.1 µM],7%,2%
CCOC(=O)N(CC)OC(=O)Nc1ccc(Cl)cc1,u,-8%[46.1 µM],-6%,0%
O=c1cc(/C=C/c2ccccc2)oc2ccccc12,-7%[57.1 µM],5µM*,3%[57.1 µM],1%
CCCc1cc(=O)n2nc(N3CCC(C(=O)N4CCN(c5ccc(OC)cc5)CC4)CC3)sc2n1,-1%,x,-7%,-7%
CCS(=O)(=O)c1oc(-c2ccc(F)cc2)nc1S(=O)(=O)c1ccccc1,0.5µM*,x,8%,x
O=C(COC(=O)c1ccc([N+](=O)[O-])o1)Nc1ccc(N2CCOCC2)cc1,u,x,2%,x
C=C(CN(C)C)C(=O)c1ccc(OC2OC(COC(C)=O)C(OC(C)=O)C(OC(C)=O)C2OC(C)=O)cc1 (stereo unspecified),2.8µM*,x,9%[11.4 µM],x
S=C(NCCCc1cnc[nH]1)NCCCN(Cc1ccc(Cl)cc1)c1ccc(-c2ccccc2)cn1,89µM*,x,-3%,x
SMILES,rTrxR1 inhibitor,NPSR antagonist,TrxR1 substrate,GALK inh
Cc1ccc(CNC(=O)c2c[nH]c3ccc(S(=O)(=O)Nc4ccc(C(C)C)cc4)cc3c2=O)cc1,25%[57.1 µM],x,-3%[57.1 µM],x
CCN(CC)c1ccc(/C=C2\SC(=O)N(C(C)C)C2=O)o1,4µM*,u,-19%[57.1 µM],-4%
CCCCN(CC)CCCNC(=O)Cn1ncc2c3ccccc3n(Cc3ccccc3F)c2c1=O,2%,x,4%,x
CCn1c(CN2CCN(c3cccc(Cl)c3)CC2)nc2c1c(=O)[nH]c(=O)n2C,29%,x,0%,x
O=C(O)COc1ccccc1C1Nc2ccccc2-c2nnc(SCc3ccc(Cl)cc3)nc2O1 (stereo unspecified),-3%,x,-3%,x
COc1ccc(C(C)=O)cc1COC(=O)c1cc(C)nc2ccccc12,u,-2%,6%,15%
O=C(CCN1C(=O)/C(=C/c2ccco2)SC1=S)Nc1ccc(C(=O)O)c(O)c1,45µM*,x,-9%,-3%
NC(=O)C1CCN(C2=C(Cl)C(=O)c3ccccc3C2=O)CC1,1µM*,10µM*,-15%,u
